The source of these data is PubChem BioAssay (Tox21).

The nature of assay [1]: qHTS assay to identify small molecule antagonists of the estrogen related receptor (ERR) signaling pathway from Tox21 library - cell viability counter screen (AID 1224834). Further: nearly all actives have a fitted effect of over 30% in size. Further: potency means the concentration at half of the fitted maximal effect. The gist of the method: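 Counter screen run in ERR cells (2,000 cells/well): cells pre-incubated 6 h, then treated with compounds for 17.5 h at 37 C. Fluorescence was read 30 min after CellTiter-Fluor addition.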
A general note: In qHTS, concentration-response curves come from the screen itself.

Assay [2] deals with Luciferin 4-monooxygenase (Photinus pyralis) (UniProt P08659). Put plainly: qHTS assay to identify small molecule inhibitors of firefly luciferase (AID 1224835). Further: nearly all actives have a fitted effect of over 25% in size. Further: potency means the concentration at half of the fitted maximal effect. The procedure, abridged:
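Inhibition of purified Photinus luciferase is measured by luminescence. Substrate levels (D-luciferin, ATP) sit at their KM values. Each compound is tested in a concentration series.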

A short description of assay [3]: qHTS assay to identify small molecule agonists of the constitutive androstane receptor (CAR) signaling pathway - cell viability counter screen (AID 1224836). Further: nearly all actives have a fitted effect of over 45% in size. The procedure, abridged: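 Compound titrations (15 concentrations) went onto HepG2-CYP2B6-hCAR cells 4 h after seeding, alongside PK11195 at a final 0.75 uM; a 23 h, 37 C/5% CO2 incubation preceded CellTiter-Fluor viability measurement.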

Assay [4] can be described thus: qHTS assay to identify small molecule antagonists of the constitutive androstane receptor (CAR) signaling pathway - cell viability counter screen (AID 1224837). Further: nearly all actives have a fitted effect of over 45% in size. The gist of the method: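 CITCO at 50 nM final was added alongside compounds (15 concentrations) to double-stable hCAR/CYP2B6-2.2kb HepG2 cells. Following 23 hr at 37 C, cell viability was quantified by CellTiter-Fluor fluorescence intensity.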

For assay [5], the target named is Nuclear receptor subfamily 1 group I member 3 (Homo sapiens) (UniProt Q14994). Briefly: qHTS assay to identify small molecule antagonists of the constitutive androstane receptor (CAR) signaling pathway (AID 1224838). Further: nearly all actives have a fitted effect of over 40% in size. The gist of the method: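 Inhibition of CITCO-driven (50 nM final) CYP2B6 reporter expression is measured in HepG2 cells stably carrying hCAR. Fifteen compound concentrations are applied for 24 h at 37 C, followed by luciferase luminescence.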
Chain of Nuclear receptor subfamily 1 group I member 3 (Homo sapiens) (Q14994 whole entry, looked up): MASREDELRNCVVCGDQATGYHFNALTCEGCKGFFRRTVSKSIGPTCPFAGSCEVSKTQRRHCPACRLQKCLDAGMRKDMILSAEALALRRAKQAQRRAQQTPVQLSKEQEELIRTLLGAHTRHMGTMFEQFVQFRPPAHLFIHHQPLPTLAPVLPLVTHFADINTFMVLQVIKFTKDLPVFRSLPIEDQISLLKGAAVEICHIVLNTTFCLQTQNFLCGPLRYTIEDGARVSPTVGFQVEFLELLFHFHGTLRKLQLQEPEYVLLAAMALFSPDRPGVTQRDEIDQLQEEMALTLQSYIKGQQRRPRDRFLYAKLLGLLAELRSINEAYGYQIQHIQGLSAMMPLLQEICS

Assay [6] has the same target. Put plainly: qHTS assay to identify small molecule agonists of the constitutive androstane receptor (CAR) signaling pathway (AID 1224839). Further: nearly all actives have a fitted effect of over 15% in size. Further: potency means the concentration at half of the fitted maximal effect. The gist of the method:
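In this screen, CAR-driven CYP2B6 promoter activity is measured by luminescence in HepG2-CYP2B6-hCAR cells after 24 h with test compounds and 0.75 uM PK11195 (final concentration).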

Assay [7] in a line: qHTS assay to identify small molecule antagonists of the estrogen related receptor signaling pathway with the pleiotropic PPARgamma coactivator (PGC) from Tox21 10K library - cell viability counter screen (AID 1224840; active means well fitted cell-killing curve with a large enough effect in the repeat runs, not every such curve was filed as active; further: nearly all actives have a fitted effect of over 40% in size; further: potency means the concentration at half of the fitted maximal effect). The gist of the method:
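Readout: fluorescence intensity from CellTiter-Fluor after 30 min at 37 C/5% CO2. Preceded by 17.5 h treatment of PGC/ERR cells with DMSO-dissolved compounds, added 6 h post-seeding.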

Assay [8] in a line: qHTS assay to identify small molecule antagonists of the estrogen related receptor signaling pathway with the pleiotropic PPARgamma coactivator (PGC) from Tox21 10K library (AID 1224841; call rule not given here; further: actives are mostly falling curves and most rising ones were filed inactive; nearly all actives have a fitted effect of over 50% in size). The gist of the method: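 One-Glo luminescence, measured after half an hour at room temperature, quantified reporter output of PGC/ERR cells. These had been plated at 2,000 per well, incubated 6 h, dosed with compounds in DMSO, then kept 18 h at 37 C.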

Assay [9] is described as follows: qHTS assay to identify small molecule agonists of the estrogen related receptor signaling pathway with the pleiotropic PPARgamma coactivator (PGC) from Tox21 10K library (AID 1224842). Further: nearly all actives have a fitted effect of over 15% in size. Further: potency means the concentration at half of the fitted maximal effect. The procedure, abridged:
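Luminescence from One-Glo (30 min, room temperature) measured after PGC/ERR cells had 18 h at 37 C with pinned compound (23 nL in DMSO). Cells had been seeded at 2,000 per well and pre-incubated 6 h.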

Assay [10] is described as follows: qHTS assay to identify small molecule agonists of the hypoxia (HIF-1) signaling pathway (AID 1224846; active means well fitted activation curve with a large enough effect in the signal ratio in the repeat runs, not every such curve was filed as active; the % refers to the signal ratio). The gist of the method:
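ME-180 HRE-bla reporter cells; compounds in DMSO, 17 h at 37C; read-out beta-lactamase via CCF4-AM FRET.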

Assay [11] is described as follows: qHTS assay to identify small molecule antagonists of the estrogen related receptor (ERR) signaling pathway from Tox21 library (AID 1224848). Further: nearly all actives have a fitted effect of over 50% in size. Further: potency means the concentration at half of the fitted maximal effect. The gist of the method:
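ERR cell line, 2,000 cells/well. 6 h settle, then compound (DMSO) added; 18 h at 37 C; ONE-Glo luminescence after 30 min RT.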

Assay [12] can be described thus: qHTS RealTime-Glo MT Cell Viability Assay in HepG2 cells - 24 hour (AID 1224867). Further: nearly all actives have a fitted effect of over 50% in size. The procedure, abridged: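 Cell number in HepG2 cultures estimated from NanoLuc luminescence generated by metabolic reduction of a prosubstrate by living cells. The homogeneous, nonlytic format allowed repeated reads at 0, 8, 16, 24, 32 and 40 h of compound exposure.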
The nature of assay [13]: qHTS RealTime-Glo MT Cell Viability Assay in HEK293 cells - 32 hour (AID 1224868). Further: nearly all actives have a fitted effect of over 50% in size. Further: potency means the concentration at half of the fitted maximal effect. The gist of the method: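 Homogeneous bioluminescent viability format in HEK293 cells (600 cells/well). Following 5 h at 37 C/5% CO2, 23 nL compound was pintooled; the signal was measured repeatedly during 40 h incubation.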
Assay [14] addresses Thyrotropin receptor (Homo sapiens) (UniProt P16473). Briefly: qHTS assay to identify small molecule agonists of the thyroid stimulating hormone receptor (TSHR) signaling pathway (AID 1224843; calls by dose curve; further: nearly all actives have a fitted effect of over 45% in size). The gist of the method:
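A cell-based cAMP HTRF format was run in TSHR-transfected HEK293 cells, 800 per well. Treatment: 30 min, room temperature. Detection: 1 h with labelled cAMP and anti-cAMP cryptate. Concentration-response over 15 points, three replicates.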

Assay [15] is described as follows: qHTS assay to identify small molecule agonists of the hypoxia (HIF-1) signaling pathway - cell viability counter screen (AID 1224844; calls by dose curve; further: nearly all actives have a fitted effect of over 50% in size). The gist of the method: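 In this counter screen, HRE-bla ME-180 cell viability after 17 hrs of compound exposure at 37C was read by CellTiter-Glo luminescence, multiplexed with the beta-lactamase reporter measurement.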
Assay [16] can be described thus: qHTS assay to identify small molecule agonists of H2AX (AID 1224845; active means well fitted activation curve with a large enough effect in the signal ratio in the repeat runs, not every such curve was filed as active; the % refers to the signal ratio). The procedure, abridged:
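Phospho-H2AX Ser139 measured by HTRF (ex 320 nm; em 665 and 620 nm) after 24 hr antibody incubation. Compounds, 15 concentrations, 0.76% DMSO, were applied to CHO-K1 cells for 3hr at 37C before lysis.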

A short description of assay [17]: qHTS assay to identify small molecule agonists of H2AX - cell viability counter screen (AID 1224847; calls by dose curve; further: top concentration of the series differs between compounds; nearly all actives have a fitted effect of over 30% in size). The procedure, abridged: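 Read-out: CellTiter-Glo luminescence, 30 min RT. Cells: wild-type CHO-K1, 1000/well, 10% FBS, plated overnight at 37C. Treatment: 15 concentrations, 3 hr, 37C, 0.76% DMSO.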
Assay [18] in a line: qHTS assay to identify small molecule agonists of the estrogen related receptor (ERR) signaling pathway from Tox21 library (AID 1224849; calls by dose curve; further: nearly all actives have a fitted effect of over 15% in size). To be noted: ERR reporter cell line, ONE-Glo luciferase, 18 h; at 92.4 µM (top of the series). The procedure, abridged:
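Luciferase activity in ERR pathway reporter cells served as the agonist readout; exposure lasted 18 h at 37 C, with ONE-Glo detection after 30 min at room temperature.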

Assay [19] can be described thus: A CellTox Green Cytotoxicity Assay to monitor cytotoxicity in HEK293 cells - 0 hour (AID 1224869). Further: nearly all actives have a fitted effect of over 50% in size. The gist of the method: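 Real-time, in one plate: 600 HEK293 cells/well with dead-cell DNA dye, pinned compound after 5 h, 37 C incubation over 40 h; viable cells give no appreciable fluorescence.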

Values joined by “and” are separate entries in the source; they are usually repeats but may differ in a detail not shown here. Identical values can stand only once. Results filed as inconclusive are left out. Where a structure was tested more than once in an assay, its records may differ in their call. Active and inactive are the calls of the source. Unless noted, the call rests on the fitted dose curve; in most records, active means well fitted curve in the direction sought with a large enough effect in the repeat runs; inconclusive means weak or mixed curves; inactive means no such curve, though single readings can be large; an effect the other way counts as inactive or inconclusive.
On the % scale 0 is the no-effect control and ±100 the full control effect.

Chain of Thyrotropin receptor (Homo sapiens) (P16473 whole entry, looked up): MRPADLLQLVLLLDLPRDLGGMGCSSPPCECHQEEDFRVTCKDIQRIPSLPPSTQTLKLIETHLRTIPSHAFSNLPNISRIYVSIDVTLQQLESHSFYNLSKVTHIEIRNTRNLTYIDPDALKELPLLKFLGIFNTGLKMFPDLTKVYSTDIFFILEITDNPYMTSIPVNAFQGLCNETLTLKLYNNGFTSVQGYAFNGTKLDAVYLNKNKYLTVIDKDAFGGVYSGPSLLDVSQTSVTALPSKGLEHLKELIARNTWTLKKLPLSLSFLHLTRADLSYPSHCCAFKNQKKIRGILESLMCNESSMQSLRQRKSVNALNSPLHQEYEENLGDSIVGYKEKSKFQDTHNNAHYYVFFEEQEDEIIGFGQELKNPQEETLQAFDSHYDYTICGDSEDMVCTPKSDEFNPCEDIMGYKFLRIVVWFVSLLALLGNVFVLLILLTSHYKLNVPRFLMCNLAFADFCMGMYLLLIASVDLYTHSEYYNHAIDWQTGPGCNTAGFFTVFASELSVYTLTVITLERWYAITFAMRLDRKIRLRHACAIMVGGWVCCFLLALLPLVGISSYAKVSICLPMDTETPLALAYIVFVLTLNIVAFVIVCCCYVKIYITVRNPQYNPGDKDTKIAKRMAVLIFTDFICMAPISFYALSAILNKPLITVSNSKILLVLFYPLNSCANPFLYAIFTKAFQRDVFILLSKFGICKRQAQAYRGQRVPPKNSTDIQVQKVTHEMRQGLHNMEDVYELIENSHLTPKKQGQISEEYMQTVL
Chain of Luciferin 4-monooxygenase (Photinus pyralis) (P08659 whole entry, looked up): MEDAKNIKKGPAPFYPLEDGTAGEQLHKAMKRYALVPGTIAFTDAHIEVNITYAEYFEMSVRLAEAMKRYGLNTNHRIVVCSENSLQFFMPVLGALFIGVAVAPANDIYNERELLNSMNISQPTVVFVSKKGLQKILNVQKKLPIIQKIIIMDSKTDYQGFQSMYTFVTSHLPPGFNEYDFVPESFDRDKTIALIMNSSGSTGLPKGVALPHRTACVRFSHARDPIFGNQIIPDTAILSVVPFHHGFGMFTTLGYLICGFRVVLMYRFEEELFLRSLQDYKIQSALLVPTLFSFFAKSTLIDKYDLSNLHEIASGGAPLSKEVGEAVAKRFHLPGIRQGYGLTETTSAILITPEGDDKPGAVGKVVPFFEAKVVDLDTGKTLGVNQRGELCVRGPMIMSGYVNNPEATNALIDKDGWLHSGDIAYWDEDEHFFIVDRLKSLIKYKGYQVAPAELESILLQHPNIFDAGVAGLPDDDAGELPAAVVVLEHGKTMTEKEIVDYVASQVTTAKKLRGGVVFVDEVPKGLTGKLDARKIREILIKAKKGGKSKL

As to `COc1cc(-c2ccc(N)c(OC)c2)ccc1N`, the Potency was 52 µM (active) in assay [1]; 31.8 µM (active) and inactive in [2]; 54.7 µM (active) and 58.3 µM (active) in assay [6]; “inactive and 29.2 µM (active)” in assay [7]; “inactive and 46.3 µM (active)” in assay [11]; “inactive and 37.1 µM (active)” in [13]. Moreover, the Potency result in assay [3], in assay [4], in assay [5], in [8] and in assay [9] was “inactive” each time. The outcome in [10] and in [12] was inactive.
Regarding `CNC(=O)O/N=C/C(C)(C)SC`, the Potency entry in assay [1], in [2], in assay [3], in assay [4], in assay [5] and in assay [6] was “inactive” throughout. Also, the Potency entry in assay [7], in assay [8], in [9], in assay [14], in [15] and in assay [16] was “inactive” each time. Besides, the Potency result in assay [17], in [11] and in assay [13] was “inactive” throughout. The molecule was classed as inactive in assay [10] and in assay [12]. Besides, the activity change, positive = activation in assay [18] was 5.2% (inactive) and 5.41% (inactive).
In the case of `N#Cc1cccc(C#N)c1`, the Potency entry in assay [1], in assay [2], in assay [3], in [4], in assay [5] and in assay [6] was “inactive” throughout. Further, the Potency entry in assay [14], in assay [15], in assay [16], in [13] and in assay [19] was “inactive” each time. In addition, the result in assay [10] and in assay [12] was inactive.
For `COC(=O)Nc1cccc(OC(=O)Nc2cccc(C)c2)c1`, the Potency entry in assay [1], in [3], in assay [4], in assay [5], in [7] and in assay [8] was “inactive” throughout. Also, the Potency result in assay [15], in assay [16], in assay [17], in [11], in [13] and in assay [19] was “inactive” throughout. Also, the Potency in [2] was 6.33 µM (active) and 12.6 µM (active); in assay [6], 30.6 µM (active) and 4.86 µM (active); in [9] it was 13.7 µM (active). Further, the call in assay [10] and in [12] was inactive. Besides, the activity change, positive = activation in [18] was 26.6% (active) and 34.9% (active).
For the molecule `CN(C)C(=O)Cl`, the Potency entry in assay [1], in [2], in assay [3], in assay [4], in [5] and in assay [6] was “inactive” each time. The Potency entry in assay [7], in [8], in assay [9], in [14], in [15] and in [16] was “inactive” in each case. Further, the Potency entry in [17], in assay [11], in assay [13] and in assay [19] was “inactive” throughout. In addition, the call in assay [10] and in assay [12] was inactive. The activity change, positive = activation in assay [18] was 5.68% (inactive) and 6.16% (inactive).
Take `C=CC#N`: the Potency entry in assay [1], in [2], in [3], in assay [5], in assay [6] and in assay [7] was “inactive” in each case. The Potency result in assay [8], in assay [9], in [14], in [15], in assay [16] and in assay [17] was “inactive” in each case. Further, the Potency result in assay [11] and in assay [13] was “inactive” throughout. The result in assay [10] and in assay [12] was inactive. In addition, in assay [18], the activity change, positive = activation is 0.57% (inactive) and 1.17% (inactive).
With `C[C@H]1C(=O)O[C@@H]2CCN3CC=C(COC(=O)[C@](C)(O)[C@]1(C)O)[C@H]23`, the Potency result in assay [1], in [2], in assay [3], in assay [4], in [7] and in assay [14] was “inactive” in each case. Besides, the Potency result in [17], in [13] and in assay [19] was “inactive” in each case. In assay [12], the result was inactive.
In the case of `Cc1cccc(N)c1C`, the Potency entry in assay [1], in assay [2], in assay [3], in assay [4], in assay [5] and in assay [14] was “inactive” each time. Besides, the Potency entry in [16], in assay [13] and in [19] was “inactive” each time. Besides, the Potency entry in assay [6] is “inactive and 61.1 µM (active)”. Also, the result in assay [10] and in assay [12] was inactive.
